Measured values as given in PubChem BioAssay AID1159580 (chemical genetic matrix, 2015).
In all, about 5,500 compounds went through this assay and about 2,000 (36%) were called active. Another 18% or so got no clear call; they are omitted. Cut-off read from the data, not from the text of the source: active = normalized growth mostly below about 0.91 (no sharp cut-off); inconclusive = no clear call, values can overlap the other calls; inactive = mostly above about 0.92. The list shows a part of the results.

Assay: chemical genetic growth profiling, strain panel (AID 1159580);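 note: tested at 20 µM; growth read once vehicle control cultures reached saturation at 30 °C; 1 = growth at the plate median or of vehicle wells; lower values mean less growth of the strain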
Settings: growth OD

Measured: normalized growth

OC1C(O)C(O)C(O)C(O)C1O (stereo not given)
inactive: S. cerevisiae deletion strains, locus YJR075W, strain HOC1, active compounds read low 1 | S. cerevisiae deletion strains, locus YKL009W, strain mrt4, active compounds read low 0.953 | S. cerevisiae deletion strains, locus YKL068W, active compounds read low 0.973 | S. cerevisiae deletion strains, locus YKL085W, strain MDH1 (second series), active compounds read low 0.97 | S. cerevisiae deletion strains, locus YKL085W, strain MDH1, active compounds read low 0.97 | S. cerevisiae deletion strains, locus YKL160W, strain elf1, active compounds read low 1 | S. cerevisiae deletion strains, locus YKL190W, strain CNB1, active compounds read low 0.99 | S. cerevisiae deletion strains, locus YKR001C, strain vps1, active compounds read low 0.982 | S. cerevisiae deletion strains, locus YKR026C, strain gcn3, active compounds read low 0.997 | S. cerevisiae deletion strains, locus YKR091W, strain srl3, active compounds read low 0.999 | S. cerevisiae deletion strains, locus YLL001W, strain dnm1, active compounds read low 0.997 | S. cerevisiae deletion strains, locus YLL026W, active compounds read low 1 | S. cerevisiae deletion strains, locus YLL041C, strain sdh2, active compounds read low 0.996 | S. cerevisiae deletion strains, locus YLR027C, strain aat2, active compounds read low 1 | S. cerevisiae deletion strains, locus YLR039C, strain RIC1, active compounds read low 0.966 | S. cerevisiae deletion strains, locus YLR058C, strain SHM2, active compounds read low 0.982 | S. cerevisiae deletion strains, locus YLR102C, strain apc9, active compounds read low 0.994 | S. cerevisiae deletion strains, locus YLR113W, strain HOG1, active compounds read low 0.964 | S. cerevisiae deletion strains, locus YLR221C, strain rsa3, active compounds read low 1 | S. cerevisiae deletion strains, locus YLR258W, strain gsy2, active compounds read low 0.998 | S. cerevisiae deletion strains, locus YLR262C, strain YPT6 (second series), active compounds read low 1 | S. cerevisiae deletion strains, locus YLR262C, strain YPT6, active compounds read low 0.962 | S. cerevisiae deletion strains, locus YLR268W, strain sec22, active compounds read low 0.996 | S. cerevisiae deletion strains, locus YLR320W, strain mms22, active compounds read low 0.998 | S. cerevisiae deletion strains, locus YLR330W, strain CHS5, active compounds read low 0.995 | S. cerevisiae deletion strains, locus YLR342W, strain FKS1 (second series), active compounds read low 1.04 | S. cerevisiae deletion strains, locus YLR342W, strain FKS1, active compounds read low 0.995 | S. cerevisiae deletion strains, locus YLR357W, strain rsc2, active compounds read low 0.988 | S. cerevisiae deletion strains, locus YLR370C, strain arc18, active compounds read low 1 | S. cerevisiae deletion strains, locus YLR371W, strain rom2, active compounds read low 0.976 | S. cerevisiae deletion strains, locus YLR384C, strain iki3, active compounds read low 0.998 | S. cerevisiae deletion strains, locus YLR418C, strain cdc73, active compounds read low 0.979 | S. cerevisiae deletion strains, locus YML016C, strain PPZ1, active compounds read low 0.996 | S. cerevisiae deletion strains, locus YML032C, strain rad52, active compounds read low 0.981 | S. cerevisiae deletion strains, locus YML120C, strain ndi1, active compounds read low 1.01 | S. cerevisiae deletion strains, locus YML124C, strain tub3, active compounds read low 0.985 | S. cerevisiae deletion strains, locus YMR058W, strain fet3, active compounds read low 1 | S. cerevisiae deletion strains, locus YMR078C, strain ctf18, active compounds read low 0.982 | S. cerevisiae deletion strains, locus YMR125W, strain sto1, active compounds read low 0.991 | S. cerevisiae deletion strains, locus YMR129W, active compounds read low 0.997 | S. cerevisiae deletion strains, locus YMR205C, strain PFK2, active compounds read low 0.996 | S. cerevisiae deletion strains, locus YMR223W, strain ubp8, active compounds read low 1.02 | S. cerevisiae deletion strains, locus YMR231W, strain pep5, active compounds read low 1 | S. cerevisiae deletion strains, locus YMR263W, strain SAP30, active compounds read low 0.99 | S. cerevisiae deletion strains, locus YMR307W, strain GAS1, active compounds read low 1.03 | S. cerevisiae deletion strains, locus YNL067W, strain RPL9B, active compounds read low 0.965 | S. cerevisiae deletion strains, locus YNL071W, strain lat1, active compounds read low 1 | S. cerevisiae deletion strains, locus YNL153C, strain GIM3, active compounds read low 0.972 | S. cerevisiae deletion strains, locus YNL183C, strain NPR1, active compounds read low 0.984 | S. cerevisiae deletion strains, locus YNL209W, strain ssb2, active compounds read low 0.997 | S. cerevisiae deletion strains, locus YNL233W, strain BNI4, active compounds read low 0.996 | S. cerevisiae deletion strains, locus YNL248C, strain rpa49, active compounds read low 0.99 | S. cerevisiae deletion strains, locus YNL250W, strain rad50, active compounds read low 0.979 | S. cerevisiae deletion strains, locus YNL271C, strain bni1, active compounds read low 0.984 | S. cerevisiae deletion strains, locus YNL298W, strain CLA4, active compounds read low 0.991 | S. cerevisiae deletion strains, locus YNL307C, strain MCK1, active compounds read low 0.984 | S. cerevisiae deletion strains, locus YNL322C, strain KRE1 (second series), active compounds read low 1 | S. cerevisiae deletion strains, locus YNL322C, strain KRE1, active compounds read low 0.993 | S. cerevisiae deletion strains, locus YNR049C, strain mso1, active compounds read low 1 | S. cerevisiae deletion strains, locus YNR052C, strain pop2, active compounds read low 0.989 | S. cerevisiae deletion strains, locus YOL006C, strain TOP1, active compounds read low 0.938 | S. cerevisiae deletion strains, locus YOL012C, strain htz1 1.04 | S. cerevisiae deletion strains, locus YOL147C, strain pex11, active compounds read low 0.994 | S. cerevisiae deletion strains, locus YOR001W, strain rrp6, active compounds read low 1.01 | S. cerevisiae deletion strains, locus YOR061W, strain CKA2, active compounds read low 0.974 | S. cerevisiae deletion strains, locus YOR069W, strain VPS5, active compounds read low 0.997 | S. cerevisiae deletion strains, locus YOR070C, strain gyp1, active compounds read low 1 | S. cerevisiae deletion strains, locus YOR080W, strain dia2, active compounds read low 0.993 | S. cerevisiae deletion strains, locus YOR083W, strain WHI5, active compounds read low 1 | S. cerevisiae deletion strains, locus YOR106W, strain vam3, active compounds read low 1 | S. cerevisiae deletion strains, locus YOR136W, strain idh2, active compounds read low 0.984 | S. cerevisiae deletion strains, locus YOR144C, strain elg1, active compounds read low 0.987 | S. cerevisiae deletion strains, locus YOR184W, strain ser1, active compounds read low 0.996 | S. cerevisiae deletion strains, locus YOR231W, strain MKK1, active compounds read low 0.995 | S. cerevisiae deletion strains, locus YOR265W, strain rbl2, active compounds read low 1 | S. cerevisiae deletion strains, locus YOR270C, strain vph1, active compounds read low 1 | S. cerevisiae deletion strains, locus YOR290C, strain snf2, active compounds read low 0.996 | S. cerevisiae deletion strains, locus YOR316C, strain cot1, active compounds read low 0.979 | S. cerevisiae deletion strains, locus YPL051W, strain arl3, active compounds read low 1.01 | S. cerevisiae deletion strains, locus YPL055C, strain LGE1, active compounds read low 0.966 | S. cerevisiae deletion strains, locus YPL078C, strain atp4, active compounds read low 1 | S. cerevisiae deletion strains, locus YPL106C, strain sse1, active compounds read low 1 | S. cerevisiae deletion strains, locus YPL240C, strain hsp82, active compounds read low 0.995 | S. cerevisiae deletion strains, locus YPL256C, strain CLN2, active compounds read low 0.961 | S. cerevisiae deletion strains, locus YPR119W, strain clb2, active compounds read low 0.993 | S. cerevisiae deletion strains, locus YPR141C, strain kar3, active compounds read low 0.929 | S. cerevisiae deletion strains, locus YPR163C, strain tif3, active compounds read low 0.991 | S. cerevisiae deletion strains, locus YPR167C, strain met16, active compounds read low 0.985 | S. cerevisiae deletion strains, strain wtn01, active compounds read low 0.993 | S. cerevisiae strains, strain wild type, active compounds read low 0.994
